# Bioassay records: PubChem BioAssay, National Center for Advancing Translational Sciences (NCATS)
# Most compounds without a hit are left out; they make up all but 10% or so of the library.
# GPT2 inh = inhibitors of human GPT2 alanine aminotransferase | Recombinant GPT2, coupled pyruvate oxidase/HRP Amplex Red fluorescence | Potency, µM (doses to about 57.7 µM), usual class: inhibitors | Q8TD30 | 100,000 compounds, 0.25% hits; note: nearly all actives have a fitted effect of over 60% in size
#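 Inhibition is scored from Amplex Red fluorescence generated when pyruvate oxidase and HRP act on pyruvate released by GPT2. Reactions contain 10ng/uL enzyme, 250uM a-KG and 2mM L-alanine and run 30 min at room temperature.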
# NPR1 antag = antagonists of human natriuretic peptide receptor Npr1; Potency, µM (titrated, usually from 46.3 µM), usual class: inhibitors; 76,000 compounds, 1.6% hits; P16066; HEK293 hNpr1 GloSensor cGMP, ANP-stimulated luminescence; AID 1347048; calls by dose curve; note: nearly all actives have a fitted effect of over 60% in size
#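 HEK293 cells stably expressing human Npr1 and cGMP GloSensor pGS-40F, loaded 2 h with 2% GloSensor reagent, given compound 30 min at room temperature. Luminescence read before and 20 min after 0.1 nM hNppA.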
# HEK cytotox = kills HEK 293 cells | HEK 293 viability, ATP luminescence (CellTiter-Glo), 48-72 h | Potency, µM (top dose mostly 115 µM), usual class: inhibitors | 94,000 compounds, 6.6% hits; note: nearly all actives have a fitted effect of over 60% in size
#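 qHTS cytotoxicity; HEK 293, 250 cells/well; compound pinned; 48 or 72 hr, 37 degree Celsius, 5% CO2, 95% humidity; CellTiter-Glo, 10 min RT; luminescence (ATP).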
# FLuc inh = blocks purified firefly luciferase enzyme activity; 76,000 compounds, 2.5% hits; P08659; Potency, µM (titrated, usually from 115 µM), hits mostly inhibitors; AID 1347043; purified P. pyralis luciferase, luminescence, biochemical; note: nearly all actives have a fitted effect of over 65% in size
# Target sequence (P08659 whole entry, looked up): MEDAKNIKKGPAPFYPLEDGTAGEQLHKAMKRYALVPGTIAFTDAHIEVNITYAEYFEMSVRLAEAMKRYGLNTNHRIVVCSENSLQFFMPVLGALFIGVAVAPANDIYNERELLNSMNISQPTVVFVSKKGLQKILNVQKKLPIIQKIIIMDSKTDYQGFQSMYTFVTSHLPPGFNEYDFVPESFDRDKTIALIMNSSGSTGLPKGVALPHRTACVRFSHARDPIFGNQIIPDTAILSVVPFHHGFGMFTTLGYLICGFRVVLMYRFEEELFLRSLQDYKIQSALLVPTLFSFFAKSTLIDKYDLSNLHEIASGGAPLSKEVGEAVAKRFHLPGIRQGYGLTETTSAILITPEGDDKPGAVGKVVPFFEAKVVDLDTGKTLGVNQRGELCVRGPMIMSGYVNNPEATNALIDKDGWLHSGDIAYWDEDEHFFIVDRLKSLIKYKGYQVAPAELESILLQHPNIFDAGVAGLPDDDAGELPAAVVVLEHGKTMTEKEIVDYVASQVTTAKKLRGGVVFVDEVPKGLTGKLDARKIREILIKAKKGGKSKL
#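 Inhibitors were tested against purified firefly luciferase in a biochemical, low-substrate format (both substrates at 10uM) and luminescence measured with a CCD imager.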
# NIH3T3 tox = kills NIH 3T3 cells | NIH 3T3 viability, CellTiter-Glo ATP luminescence, 48-72 h | Potency, µM (highest dose often 96.7 µM), hits mostly inhibitors | 94,000 compounds, 4.3% hits | AID 1345082; note: nearly all actives have a fitted effect of over 55% in size
#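 First NIH 3T3 cells are plated at 400 cells/well; next compound is pinned in; then plates incubate 48 or 72 hr at 37 °C; finally CellTiter-Glo is added and luminescence read after 10 min.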
# Numbers stand for hits; i = inactive; ? = inconclusive; nt = not tested or not shown; [ ] = another dose, or the depositor's remark. Unless noted, calls come from the whole dose curve; as a rule, active = well fitted curve in the direction sought with a large enough effect; inconclusive = small, poorly fitted or top-dose-only effect, or another doubt; inactive = no such curve, though single readings can be large; an effect the other way counts as inactive or inconclusive.
SMILES,GPT2 inh,NPR1 antag,HEK cytotox,FLuc inh,NIH3T3 tox
CN(Cc1ccccc1)C(=O)CC1CCN(C(=O)Nc2ccccc2)C1 (centres undefined),i,nt,?,nt,i
CC1CCCCN1CCCNC(=O)c1cc2c(s1)CN(C1CCCC1)C2 (centres undefined),i,i,79µM,?,?
Cc1cc(-c2cnc3[nH]cc(CC(N)=O)c3c2)ccn1,i,i,i,i,?
Cc1cccc(C)c1OC1CN(c2cc(C3CC(O)C3)nc(N)n2)C1 (centres undefined),i,i,35µM,i,i
Clc1ccc(CNc2nc(-c3ccccc3)no2)cc1,i,i,?,15.8µM,?
CCc1ccccc1NC(=O)Cn1c(N2CCOCC2)nc(COC)cc1=O,i,i,i,i,i
Clc1ccc(-c2cnc([C@@H]3COCCN3C3CCCCC3)[nH]2)s1,i,i,79.4µM,i,79.4µM
COc1cccc(-c2cccc(CN3CCCC3C(=O)NCc3cccc(F)c3)c2)c1 (centres undefined),i,nt,?,nt,35µM
O=C(NCc1nnc2cc(-c3nc(C4CC4)no3)ccn12)c1ccccc1,i,i,?,i,i
COc1ccc(CN2CC3(CCN(C(=O)Cn4c(=O)oc5ccccc54)CC3)C2=O)cc1,i,i,?,i,i
O=C(NC1CCCN(CCn2nc3n(c2=O)CCCC3)C1)c1ccccc1Cl (centres undefined),nt,nt,i,nt,i
O=C1N(CC2CC2)CCOC12CCN([S+](=O)([O-])c1ccccc1)CC2,i,i,i,i,?
O=C(CNC(=O)c1cccc(-c2ccc(C(F)(F)F)cc2)c1)NCc1cccs1,i,nt,39.8µM,nt,?
COCCC1(NS(=O)(=O)N(C)C)CCN(S(C)(=O)=O)CC1,i,i,i,i,i
Cc1cnc(C(=O)N2CCCC(Cc3noc(-c4ccccn4)n3)C2)cn1 (centres undefined),i,i,i,i,?
O=C(Cc1c[nH]c2ncc(-c3cccnc3)cc12)N1CCN(c2ccccn2)CC1,i,i,?,i,?
O=C1NC2(CN(C(=O)c3ccccc3)C2)Oc2ccccc21,i,i,i,i,i
OC[C@@H]1CN(C2CCCC2)C[C@H]1c1nc(-c2cccnc2)no1,i,i,i,32µM,i
CNC(=O)CCn1ncc2cc(OC3CCc4cccc(-c5cccc(F)c5)c43)ccc21 (centres undefined),i,i,?,i,?
CCOc1ccc(CC(=O)NCCn2ccn3nc(-c4ccc(C)cc4C)cc3c2=O)cc1,i,?,?,25µM,?
CC(=O)Nc1cccc(-c2n[nH]c3c2CC(=O)N(Cc2ccccc2)C3)c1,i,i,100µM,i,?
Cc1ccccc1-c1ccnc(-c2nnc(C)n2Cc2ccccc2)c1,i,i,79µM,i,?
Cc1ccc(C(=O)N2CCC3(CC2)N=C(c2ccccc2)NO3)cc1,i,i,?,i,i
Cc1ccc2c(n1)N(C)[C@H](CO)CCN(Cc1ccccc1Cl)C2,i,i,?,i,?
COCC(=O)NC1CCC12CCN(C(=O)Nc1ccc3c(c1)OCCO3)CC2 (centres undefined),i,i,i,45µM,?
SMILES,GPT2 inh,NPR1 antag,HEK cytotox,FLuc inh,NIH3T3 tox
O=[S+]([O-])(NC1CCN(Cc2cccc(-c3ccc(F)c(F)c3)c2)CC1)c1cccc(C(F)(F)F)c1,i,nt,22µM,nt,14µM
Cc1ccc(C(=O)N2CCN(C(=O)c3nnn4c3COC(c3ccc(C)cc3)C4)CC2)cc1 (centres undefined),i,i,?,i,i
COc1cccc(CC(=O)N2CCC3(CC2)CC(O)CCO3)c1 (centres undefined),i,i,i,i,i
COc1cc2c(cc1OC)C(C[C@H]1CN(S(=O)(=O)c3ccc(C#N)cc3)CC[C@H]1CC(=O)O)=NCC2,i,i,i,i,i
O=C(NCC(=O)N1CCC(Cc2ccccc2)CC1)c1ccc(-c2cnc3ccccc3c2)cc1,i,nt,10µM,nt,?
Cc1ccc(Nc2ccnc(N3CCN(C(=O)C4CC4)CC3)n2)cc1,i,nt,71µM,nt,32µM
COC(C)(C)C(=O)N1CCN(c2nc(-c3ccccc3)nc3c2CCC3)CC1,i,i,79µM,i,i
CN(C)c1ccc2ncc(Nc3ccccc3-c3ccccc3)n2n1,i,i,63µM,?,28µM
CN(CCNC(=O)C1CCCN(c2cnn(Cc3ccccc3)c(=O)c2)C1)C1CCCCC1 (centres undefined),i,i,i,i,i
Cc1nc(N2CCC(NC(=O)c3nn(C)c4ccccc34)CC2)cc(C(F)(F)F)n1,i,?,44.7µM,i,?
COC(=O)[C@@H]1Cc2c([nH]c3ccccc23)[C@H]2C[C@H](NC[C@H]3CCCO3)C[C@@H](c3ccccc3F)N21,i,i,?,i,35µM
O=C(Cc1cccc(Cl)c1)NC1CCN(Cc2cccc(-c3cccs3)c2)CC1,i,nt,22µM,nt,11µM
O=C(c1ccccc1F)N1CCC2(CC1)CN(Cc1ccccc1)CC2CO (centres undefined),i,i,79µM,i,?
CC(C)c1ccc(CN2CC(CNC(=O)c3cnn(C)c3)C3(C2)CN(c2ccccc2)C3)cc1 (centres undefined),i,i,79µM,i,?
CC1=C[C@@H](CNCCN2CCOCC2)[C@H](C(C)C)C[C@H]1Cc1nnc(-c2ccc(C)cc2)o1,i,i,40µM,i,35µM
CC(=O)Nc1ccc(S(=O)(=O)N[C@H]2C[C@@H](c3nc(C)no3)N(C)C2)cc1,i,i,i,i,i
COC(=O)c1cccc(NC(=O)C2CCc3sc(C(=O)N4CCOCC4)cc3C2)c1 (centres undefined),i,i,?,i,?
O=C(Cc1ccccc1)NC[C@H]1Cn2c(-c3ccc4c(c3)OCO4)cnc2CO1,i,i,?,i,i
O=C(Nc1ccccc1)Nc1ccc(=O)n2c1[C@@H]1C[C@@H](CN(C(=O)COc3ccccc3)C1)C2,?,i,i,i,i
O=C1CCN(CC(O)Cc2ccccc2)c2ccccc2CCN1C/C=C/c1ccccc1 (centres undefined),?,nt,22µM,nt,?
CC(=O)N1CCC2(CC1)OC(=O)N(Cc1ccccc1)C2(C)c1cccnc1 (centres undefined),i,i,i,i,?
COc1ccc(Cc2nc3nccc(-c4ccc5c(c4)OCCCO5)n3n2)cc1,i,i,?,i,?
CC(=O)N1CCc2nn(CC(=O)Nc3ccccc3C)c(=O)cc2C1,i,i,i,i,i
CN1CCN(c2cc(=O)c3ccnc(NCc4ccccc4)c3o2)CC1,i,i,i,i,?
CC(C)N1CC[C@H](c2nc3ccc(C(F)(F)F)cc3[nH]2)C1,i,i,?,22.4µM,i
